Rows were chosen to be rich in hits. Some 5.2% of all compounds tested hit in one or more screens of this group.
SMARCA2 act – SMARCA2 function activation, primary screen | actives 1% (n = 370,000) | activation, % at 9.1 µM | MG213 cells, MMTV-luciferase reporter, dexamethasone, overnight; in the data active = activation above about 7.8%;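 note: 0% = vehicle wells and 100% = reference activator wells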
NadD inh – inhibitors of Staphylococcus aureus NadD; inhibition, % at 20 µM; actives 0.78% (n = 360,000); purified NadD enzyme, colorimetric absorbance read-out; AID 602399; in the data active = inhibition above about 26%
esBAF inh – inhibitors of esBAF chromatin remodeling in mouse ES cells; reporter increase, % at 12.5 µM; Bmi1-luciferase knock-in reporter, 24 h; 100% = twice the neutral-well signal; AID 602393; actives 2% (n = 350,000); in the data active = activation above about 40%;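 note: 0% = median of the plate's neutral control wells and 100% = double that signal; a rise in the Bmi1 reporter signal indicates esBAF inhibition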
Vif imaging – blocks HIV Vif function. HEK293T cells, Vif self-association by quenched fluorescence, imaging, 24 h. inhibition, % at 7.49 µM. actives 0.35% (n = 340,000). AID 602346; in the data active = inhibition above about 50%, passing the limit was not always enough
SKN-1 inh – C. elegans SKN-1 inhibition | C. elegans VP596 Pgst-4::GFP/RFP ratio, acrylamide-induced, 24 h | inhibition, % at 21.8 µM | actives 0.49% (n = 360,000);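 active = interference check ratio from 0.5 to 1.5 plus GFP to RFP signal ratio inhibition reaching or exceeding a fixed threshold, cut at about 30% in these data, passing the limit was not always enough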
GRIN3A LBD mod – modulates the human NR3A ligand-binding domain. actives 2.5% (n = 340,000). Tm shift relative to glycine control, % at 25 µM. AID 1259313. NR3A LBD differential scanning fluorimetry, Tm shift; 0% = protein alone, 100% = glycine-bound protein;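 active = melting temperature shift of at least 10% of the positive control shift, at one fixed dose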
* hit, by the source's call; x = no result shown.

SMILES | SMARCA2 act | NadD inh | esBAF inh | Vif imaging | SKN-1 inh | GRIN3A LBD mod
CCS(=O)(=O)N[C@H]1CC[C@H](CC(=O)N2CCCCC2)O[C@H]1CO | x | x | 8 | x | x | x
COc1ccc(-c2cn[nH]c2-c2ccc(OCc3ccc(F)cc3)cc2O)cc1OC | -5 | 8 | x | -10 | 6 | 16*
N=c1n(Cc2ccc(Cl)cc2)c2ccccc2n1CC(O)COc1ccccc1 (stereo not given) | -6 | 7 | -32 | -3 | -4 | -2
COCC(=O)N1[C@H](CO)[C@@H]2c3ccccc3N(C(=O)Nc3cc(F)ccc3F)C[C@@H]21 | x | x | 0 | x | x | x
COc1ccc(N=C2NC(=O)/C(=C/C=C/c3ccccc3)S2)cc1 | -1 | 27 | x | 3 | 3 | 14*
O=C(CCSc1ccc(Cl)cc1)N1CCCCCC1 | 3 | -6 | 86* | -7 | 6 | -2
Nc1ccc(O)cc1C(=O)OCC(=O)C12CC3CC(CC(C3)C1)C2 | 1 | 26 | 2 | 4 | 45* | -13
C[C@@H]1CN([C@H](C)CO)C(=O)c2cccc(NS(=O)(=O)c3ccc(Cl)cc3)c2O[C@@H]1CN(C)Cc1ccncc1 | x | x | -3 | x | x | x
CCCCOc1ccc2ccccc2c1C=O | 0 | 4 | 73* | 18 | -3 | 10*
Clc1cccc(-c2ccc(C3Nc4cccc5cccc(c45)N3)o2)c1 | x | 52* | -11 | 3 | 4 | 4
COc1ccc(-c2nc(C#N)c(N3CCCCC3)o2)cc1 | 1 | -9 | 10 | -3 | 2 | 3
CN(C)C(=O)C[C@@H]1C[C@@H]2c3cc(NS(=O)(=O)c4ccccc4)ccc3O[C@@H]2[C@H](CO)O1 | x | x | -7 | x | x | x
O=C(CCc1ccccc1)NC1CCSC1=O (stereo not given) | -2 | 1 | -12 | -4 | 47* | 0
O=C(Cc1ccc(Br)cc1)N1CCc2ccccc2C1 | 5 | -5 | 53* | -14 | -1 | -4
Cc1ccc2oc(=O)c3cc(C(=O)NCCN4CCN(C)CC4)sc3c2c1 | -2 | -6 | 0 | -3 | 12 | 4
Cc1[nH]n(C(N)=S)c(=O)c1N=Nc1ccc(Br)cc1 | 4 | 7 | 35 | -9 | 13 | 9
CN1C(=O)Cc2cc(S(=O)(=O)N3CCN(c4ccc(Cl)cc4)CC3)ccc21 | -1 | 14 | -4 | -3 | 1 | -3
O=C(Nc1ccccn1)c1ccc(-c2ccccc2)cc1 | -2 | -5 | -68 | 10 | 34 | 36*
CCC(=NCc1ccccc1)c1c(C(F)(F)F)[nH]n(-c2nc3ccccc3s2)c1=O | 2 | 5 | -2 | -1 | -4 | -8
CN(C)S(=O)(=O)c1cccc(NC(=O)COC(=O)c2cc(-c3cccc(Br)c3)nc3ccccc23)c1 | -3 | 16 | x | -7 | 2 | 22*
CC1(C)Cc2c(C#N)c(N3CCN(C(=O)c4ccco4)CC3)nc(-c3ccco3)c2CS1 | -2 | 2 | 6 | 6 | -18 | -1
C/C=C/c1ccc([C@H]2[C@@H](CO)N(C(=O)COC)[C@H]2CNC(=O)CC)cc1 | x | x | 2 | x | x | x
COC(=O)CCCCC(=O)C1C(=O)CC(C)(C)C(C(=O)OC)C1=O (stereo not given) | 3 | 0 | -10 | 13 | 11 | 12*
CCOc1cc(/C=N/NS(=O)(=O)c2ccccc2)ccc1OS(=O)(=O)c1ccc(C)cc1 | 1 | 11 | 0 | x | -10 | 20*
CCC(=O)NNc1nc2c(F)cc(F)cc2s1 | 0 | 1 | -5 | 2 | -3 | 1
SMILES | SMARCA2 act | NadD inh | esBAF inh | Vif imaging | SKN-1 inh | GRIN3A LBD mod
O=C(Nc1ccc(F)cc1)N[C@H]1CC[C@@H](CC(=O)N2CCOCC2)O[C@@H]1CO | x | x | 3 | x | x | x
C/C=C/c1ccc2c(c1)O[C@@H](CN(C)Cc1ccncc1)[C@@H](C)CN([C@H](C)CO)S2(=O)=O | x | x | -3 | x | x | x
CCCNC(=O)C[C@H]1CC[C@H]2[C@H](COc3ccc(NC(=O)c4ccccc4)cc3C(=O)N2C)O1 | x | x | 3 | x | x | x
COc1ccc(-c2nn(-c3ccccc3)cc2/C=N/O)cc1 | 1 | -1 | 26 | -12 | -12 | -1
CCC(=O)N1[C@@H](CO)[C@H](c2ccc(C3=CCCC3)cc2)[C@@H]1CNC(=O)CN(C)C | x | x | 2 | x | x | x
O=C(C[C@@H]1C=C[C@H](NC(=O)NC2CCCCC2)[C@H](CO)O1)NCc1ccc(Cl)cc1 | x | x | 5 | x | x | x
Fc1ccc2nc(Nc3ccccc3)sc2c1 | 3 | -7 | 92* | 4 | 27 | 19*
CO[C@@H]1CN(C)C(=O)c2ccc(NC(=O)c3ccc4c(c3)OCO4)cc2OC[C@@H](C)N(CCC(F)(F)F)C[C@@H]1C | x | x | 5 | x | x | x
CCOc1ccc(-c2cn3ccccc3n2)cc1 | 5 | 0 | x | 1 | 21 | -20
N#Cc1ccc(-c2cccnc2)nc1SCC(=O)Nc1sc2c(c1C#N)CCC2 | x | 14 | 3 | 15 | 39* | -1
Cc1csc2nc(CCNS(=O)(=O)c3cccs3)cn12 | 2 | -4 | 53* | 2 | -4 | -12
O=C(O)c1ccc(Nc2nc(-c3cc4ccccc4oc3=O)cs2)cc1O | 0 | 3 | x | 1 | -6 | 5
COCc1nc2oc3ccccc3c(=O)c2cc1C(=O)OC | 1 | -7 | 48* | -9 | 1 | 1
O=C(Nc1nc(-c2ccc(F)cc2)cs1)c1ccc(N2C(=O)CCC2=O)cc1 | -3 | 9 | -21 | 6 | -1 | 25*
COc1ccc(S(=O)(=O)Nc2ccc3c(c2)C(=O)N([C@@H](C)CO)C[C@@H](C)[C@@H](CN(C)S(=O)(=O)c2cccs2)O3)cc1 | x | x | -2 | x | x | x
O=C(CCCCCCCC(=O)c1ccccc1)c1ccccc1 | -1 | 6 | 4 | 1 | 10 | 24*
CCC(C)NS(=O)(=O)c1ccc(NC(=O)C(Sc2ccccc2)c2ccccc2)cc1 (stereo not given) | -4 | -9 | x | 3 | 0 | 13*
N/C(=N\c1nc2ccccc2o1)NC(=O)c1ccc(Cl)cc1 | 1 | 9 | 5 | 6 | 7 | 2
CCCCOc1ccc(NC(=O)c2cnc(C)cn2)cc1 | 2 | -4 | 58* | x | -9 | -43
Clc1cccc(-c2nc(NCc3cccnc3)c3ccccc3n2)c1 | -2 | -3 | -6 | -6 | 16 | 22*
COc1cccc(C(=O)NCC(=O)OCC(=O)C(C)(C)C)c1 | 7 | 1 | x | 43 | -9 | 0

Screening data: PubChem BioAssay, several laboratories
